# Laboratory results: PubChem BioAssay AID1159580 (chemical genetic matrix, 2015)
# “And” between values parts separate entries of the source, which are not always exact repeats. Equal values may be shown once. In all, about 5,500 compounds went through this assay and about 2,000 (36%) were called active. About 18% were inconclusive and are not listed. The list shows a part of the results. A number with no mark means an inactive call. Cut-off read from the data, not from the text of the source: active = normalized growth mostly below about 0.91 (no sharp cut-off); inconclusive = no clear call, values can overlap the other calls; inactive = mostly above about 0.92.
# Assay: chemical genetic growth profiling, strain panel (AID 1159580);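 note: tested at 20 µM; growth read once vehicle control cultures reached saturation at 30 °C; 1 = growth at the plate median or of vehicle wells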
# Conditions: S. cerevisiae deletion strains, growth OD
structure (smiles),measurement,setting,value
COc1cc(C(=O)N2CCOCC2)cc(OC)c1OC,normalized growth,"locus YAL013W, strain DEP1, stronger effect = lower value",1.01
same,normalized growth,"locus YAL021C, strain ccr4, stronger effect = lower value",1.01
same,normalized growth,"locus YAL026C, strain drs2, stronger effect = lower value",0.974
same,normalized growth,"locus YAL030W, strain snc1, stronger effect = lower value",0.984
same,normalized growth,"locus YBL061C, strain skt5, stronger effect = lower value",0.967
same,normalized growth,"locus YBR009C, strain hhf1, stronger effect = lower value",1.01
same,normalized growth,"locus YBR021W, strain FUR4, stronger effect = lower value",0.997
same,normalized growth,"locus YBR023C, strain chs3, stronger effect = lower value",0.971
same,normalized growth,"locus YBR171W, strain sec66, stronger effect = lower value",0.972
same,normalized growth,"locus YBR229C, strain ROT2, stronger effect = lower value",1.01
same,normalized growth,"locus YBR231C, strain swc5, stronger effect = lower value",0.983
same,normalized growth,"locus YBR279W, strain paf1, stronger effect = lower value",0.983
same,normalized growth,"locus YCL011C, strain gbp2, stronger effect = lower value",0.993
same,normalized growth,"locus YCL016C, strain dcc1, stronger effect = lower value",1
same,normalized growth,"locus YCL029C, strain bik1, stronger effect = lower value",0.726 (active)
same,normalized growth,"locus YCL061C, strain MRC1, stronger effect = lower value",0.978
same,normalized growth,"locus YCL069W, strain vba3, stronger effect = lower value",0.972
same,normalized growth,"locus YCR088W, strain abp1, stronger effect = lower value",0.978
same,normalized growth,"locus YDL005C, strain med2, stronger effect = lower value",0.969
same,normalized growth,"locus YDL035C, strain GPR1, stronger effect = lower value",1.02
same,normalized growth,"locus YDL040C, strain nat1, stronger effect = lower value",0.974
same,normalized growth,"locus YDL074C, strain BRE1, stronger effect = lower value",1.01
same,normalized growth,"locus YDL101C, strain DUN1, stronger effect = lower value",1.02
same,normalized growth,"locus YDL134C, strain PPH21, stronger effect = lower value",1.01
same,normalized growth,"locus YDL185W, strain tfp1, stronger effect = lower value",1.01
same,normalized growth,"locus YDL192W, strain arf1, stronger effect = lower value",0.101 (active)
same,normalized growth,"locus YDR001C, strain nth1, stronger effect = lower value",0.98
same,normalized growth,"locus YDR069C, strain doa4, stronger effect = lower value",0.992
same,normalized growth,"locus YDR101C, strain arx1, stronger effect = lower value",0.494 (active)
same,normalized growth,"locus YDR137W, strain rgp1, stronger effect = lower value",0.989
same,normalized growth,"locus YDR150W, strain NUM1, stronger effect = lower value",1.02
same,normalized growth,"locus YDR159W, strain sac3, stronger effect = lower value",0.961
same,normalized growth,"locus YDR162C, strain NBP2, stronger effect = lower value",1
same,normalized growth,"locus YDR195W, strain ref2",0.937
same,normalized growth,"locus YDR297W, strain sur2, stronger effect = lower value",0.999
same,normalized growth,"locus YDR318W, strain mcm21, stronger effect = lower value",0.0684 (active)
same,normalized growth,"locus YDR334W, strain swr1, stronger effect = lower value",0.966
same,normalized growth,"locus YDR335W, strain msn5, stronger effect = lower value",0.979
same,normalized growth,"locus YDR388W, stronger effect = lower value",0.0657 (active)
same,normalized growth,"locus YDR392W, strain spt3, stronger effect = lower value",1.02
same,normalized growth,"locus YDR502C, strain sam2, stronger effect = lower value",0.111 (active)
same,normalized growth,"locus YEL003W, strain gim4, stronger effect = lower value",0.985
same,normalized growth,"locus YEL037C, strain rad23, stronger effect = lower value",0.988
same,normalized growth,"locus YEL061C, strain CIN8 (second series), stronger effect = lower value",0.964
same,normalized growth,"locus YEL061C, strain CIN8, stronger effect = lower value",1
same,normalized growth,"locus YER015W, strain faa2, stronger effect = lower value",0.989
same,normalized growth,"locus YER016W, strain bim1, stronger effect = lower value",0.987
same,normalized growth,"locus YER110C, stronger effect = lower value",0.264 (active)
same,normalized growth,"locus YER111C, strain swi4, stronger effect = lower value",0.945
same,normalized growth,"locus YER155C, strain BEM2 (second series), stronger effect = lower value",0.994
same,normalized growth,"locus YER155C, strain BEM2, stronger effect = lower value",1.01
same,normalized growth,"locus YER167W, strain BCK2, stronger effect = lower value",1.02
same,normalized growth,"locus YFR010W, strain ubp6, stronger effect = lower value",0.962
same,normalized growth,"locus YGL078C, strain dbp3, stronger effect = lower value",0.138 (active)
same,normalized growth,"locus YGL086W, strain mad1, stronger effect = lower value",0.0586 (active)
same,normalized growth,"locus YGL167C, strain pmr1, stronger effect = lower value",0.971
same,normalized growth,"locus YGL173C, strain kem1, stronger effect = lower value",0.985
same,normalized growth,"locus YGL227W, strain vid30, stronger effect = lower value",0.978
same,normalized growth,"locus YGL240W, strain doc1, stronger effect = lower value",0.991
same,normalized growth,"locus YGL248W, strain PDE1, stronger effect = lower value",1.01
same,normalized growth,"locus YGL253W, strain hxk2, stronger effect = lower value",0.97
same,normalized growth,"locus YGR078C, strain PAC10, stronger effect = lower value",1
same,normalized growth,"locus YGR135W, strain pre9, stronger effect = lower value",0.0725 (active)
same,normalized growth,"locus YGR229C, strain SMI1, stronger effect = lower value",1.01
same,normalized growth,"locus YGR252W, strain gcn5, stronger effect = lower value",0.211 (active)
same,normalized growth,"locus YHR013C, strain ard1, stronger effect = lower value",0.997
same,normalized growth,"locus YHR027C, strain rpn1, stronger effect = lower value",0.995
same,normalized growth,"locus YHR030C, strain SLT2, stronger effect = lower value",1.01
same,normalized growth,"locus YHR079C, strain IRE1 (second series), stronger effect = lower value",0.578 (active)
same,normalized growth,"locus YHR079C, strain IRE1, stronger effect = lower value",1.04
same,normalized growth,"locus YHR094C, strain hxt1, stronger effect = lower value",0.127 (active)
same,normalized growth,"locus YHR129C, strain ARP1, stronger effect = lower value",0.998
same,normalized growth,"locus YHR142W, strain chs7, stronger effect = lower value",0.982
same,normalized growth,"locus YHR200W, strain rpn10, stronger effect = lower value",0.122 (active)
same,normalized growth,"locus YIL066C, strain RNR3, stronger effect = lower value",1.02
same,normalized growth,"locus YIL073C, strain SPO22, stronger effect = lower value",1.09
same,normalized growth,"locus YIL125W, strain kgd1, stronger effect = lower value",0.198 (active)
same,normalized growth,"locus YIR030C, strain dcg1, stronger effect = lower value",0.292 (active)
same,normalized growth,"locus YJL092W, strain hpr5, stronger effect = lower value",0.972
same,normalized growth,"locus YJL095W, strain BCK1 (second series), stronger effect = lower value",0.979
same,normalized growth,"locus YJL095W, strain BCK1, stronger effect = lower value",0.991 and 0.987
same,normalized growth,"locus YJL115W, strain asf1, stronger effect = lower value",0.987
same,normalized growth,"locus YJL129C, strain trk1, stronger effect = lower value",0.958
same,normalized growth,"locus YJL134W, strain LCB3, stronger effect = lower value",1.01
same,normalized growth,"locus YJL154C, strain vps35, stronger effect = lower value",0.974
same,normalized growth,"locus YJL164C, strain tpk1, stronger effect = lower value",0.999
same,normalized growth,"locus YJL166W, strain qcr8, stronger effect = lower value",1.02
same,normalized growth,"locus YJL168C, strain set2, stronger effect = lower value",0.202 (active)
same,normalized growth,"locus YJL187C, strain SWE1 (second series), stronger effect = lower value",1.01
same,normalized growth,"locus YJR043C, strain POL32, stronger effect = lower value",1.02
same,normalized growth,"locus YJR066W, strain TOR1, stronger effect = lower value",0.984
